This note sets out measurements from the antibiotic and cytotoxicity screens of Wong et al. (2023).

Structures are written as SMILES. The campaign covered roughly 39,000 compounds. About 500 (1.3%) were called active. For the sample, actives were picked, then their nearest neighbours and some compounds at random.

This experiment relates to S. aureus RN4220. In words: growth inhibition call (relative growth <= 0.2). The conditions noted are these: 50 µM.
As to `Cc1noc(C)c1S(=O)(=O)Nc1cccc2c1O[C@@H](CN(C)S(=O)(=O)c1ccccc1)[C@@H](C)CN([C@H](C)CO)C2=O`, the growth inhibition call is “inactive”.

Regarding `Cc1cc(OC(=O)c2c(C)cc(O)cc2O)cc(O)c1C(=O)O`, the growth inhibition call was “inactive”.

With `COCC#Cc1ccc2c(c1)O[C@H](CN(C)C(=O)c1ccccc1F)[C@H](C)CN([C@H](C)CO)S2(=O)=O`, the growth inhibition call was “inactive”.

`COC(=O)c1c2oc(c1C(=O)OC)C(=O)N[C@H](Cc1ccccc1)Cn1cc(nn1)[C@@H](Cc1ccccc1)NC(=O)N[C@@H](COC(=O)NCCCCCC(=O)NO)CC2`: the growth inhibition call was “inactive”.

Regarding `C[C@@H]1CN([C@H](C)CO)C(=O)c2cccc(NC(=O)Nc3ccc(C(F)(F)F)cc3)c2O[C@@H]1CN(C)C(=O)Nc1ccc2c(c1)OCO2`, the growth inhibition call was “inactive”.

`NC(=O)N/N=C/c1ccc([N+](=O)[O-])o1`: the growth inhibition call is “active”.

For `Cc1cc(CC(=O)O)n(C)c1C(=O)c1ccc(Cl)cc1`, the growth inhibition call was “inactive”.

For `COc1cc(C=O)ccc1O`, the growth inhibition call was “inactive”.

With `O=C(C[C@H]1CC[C@@H]2[C@H](COC[C@@H](O)CN2C(=O)Nc2ccc(C(F)(F)F)cc2)O1)NCCc1ccncc1`, the growth inhibition call is “active”.

Take `COc1cc(NC(=O)c2cccc(-n3cc(NC(=O)Nc4cccc(C)c4)cn3)c2)cc(OC)c1OC`: the growth inhibition call was “inactive”.

As to `Cc1cc(OCCCS(C)(=O)=O)cc(C)c1-c1cccc(COc2ccc3c(c2)OC[C@H]3CC(=O)O)c1`, the growth inhibition call is “active”.

Consider `CC(C)NC(=O)Nc1ccc2c(c1)CC(=O)N([C@H](C)CO)C[C@@H](C)[C@@H](CN(C)Cc1ccc(Oc3ccccc3)cc1)O2`, for which the growth inhibition call was “inactive”.

For `COCC#Cc1cnc2c(c1)C(=O)N([C@H](C)CO)C[C@@H](C)[C@H](CN(C)C(=O)Nc1ccc(OC)cc1)O2`, the growth inhibition call was “inactive”.

On to `COc1ccc(NC(=O)N(C)C[C@H]2OCCCC[C@H](C)Oc3ccc(NC(=O)NC4CCCCC4)cc3C(=O)N([C@@H](C)CO)C[C@H]2C)cc1`, for which the growth inhibition call is “inactive”.

For the molecule `COc1ccc(S(=O)(=O)N(C)C[C@@H]2Oc3ccc(NC(=O)Nc4cccc5ccccc45)cc3C(=O)N([C@@H](C)CO)C[C@@H]2C)cc1`, the growth inhibition call is “inactive”.

Regarding `O=C(C[C@H]1CC[C@@H]2[C@H](COC[C@@H](O)CN2C(=O)Nc2ccc(Cl)c(Cl)c2)O1)NCc1ccncc1`, the growth inhibition call was “active”.

Regarding `C[C@@H]1CCCCO[C@@H](CN(C)Cc2ccc(Cl)c(Cl)c2)[C@H](C)CN([C@H](C)CO)C(=O)c2cc(NC(=O)C3CCCCC3)ccc2O1`, the growth inhibition call is “inactive”.

`CCS(=O)(=O)Nc1ccc2c(c1)C(=O)N(C)[C@H]1CC[C@@H](CC(=O)NCc3ccc(OC)cc3)O[C@@H]1CO2`: the growth inhibition call is “inactive”.

Take `C[C@@H]1CN([C@H](C)CO)S(=O)(=O)c2ccc(C#CC(C)(C)O)cc2O[C@H]1CN(C)Cc1ccccc1`: the growth inhibition call was “inactive”.

In the case of `Cc1ccc(S(=O)(=O)Nc2ccc3c(c2)C(=O)N([C@@H](C)CO)C[C@H](C)[C@@H](CN(C)CC2CCCCC2)OCCCC[C@H](C)O3)cc1`, the growth inhibition call was “inactive”.

Regarding `C[C@@H]1CN([C@H](C)CO)C(=O)c2cc(NC(=O)C3CCCCC3)ccc2O[C@@H](C)CCCCO[C@H]1CN(C)C(=O)Nc1ccc(F)cc1`, the growth inhibition call was “inactive”.

Regarding `COc1ccccc1CNC(=O)C[C@H]1C[C@H]2c3cc(NC(=O)NC4CCCC4)ccc3O[C@H]2[C@H](CO)O1`, the growth inhibition call is “inactive”.

As to `O=C(O)[C@@H]1C(=CCO)O[C@H]2CC(=O)N12`, the growth inhibition call is “inactive”.

On to `C[C@@H]1O[C@@H](O[C@@H]2[C@@H](O)[C@H](OCCc3ccc(O)c(O)c3)O[C@H](COC(=O)/C=C/c3ccc(O)c(O)c3)[C@H]2O)[C@H](O)[C@H](O)[C@H]1O`, for which the growth inhibition call is “inactive”.

On to `Cc1cc(C2CCCCC2)n(O)c(=O)c1.NCCO`, for which the growth inhibition call was “active”.

`COc1cccc(OC)c1C(=O)NN`: the growth inhibition call was “inactive”.

Regarding `Cn1cnc(CCNC(=O)C[C@@H]2CC[C@H]3[C@@H](COC[C@H](O)CN3C(=O)Nc3ccc(Cl)cc3)O2)c1`, the growth inhibition call is “inactive”.

Turning to `O=C(NO)c1cccc(C(=O)N/N=C/c2cc(I)cc(I)c2O)c1`, the growth inhibition call is “inactive”.

Turning to `C[C@H]1CN([C@@H](C)CO)C(=O)Cc2cc(NS(=O)(=O)c3cn(C)cn3)ccc2O[C@@H]1CN(C)S(C)(=O)=O`, the growth inhibition call was “inactive”.

Consider `C[C@H]1CN([C@@H](C)CO)C(=O)c2cc(NC(=O)CCCN(C)C)ccc2O[C@H]1CN(C)Cc1ccc(C(=O)O)cc1`, for which the growth inhibition call was “inactive”.

Consider `CC(C)C#Cc1cnc2c(c1)C(=O)N([C@@H](C)CO)C[C@@H](C)[C@H](CN(C)C(=O)c1ccc3c(c1)OCO3)O2`, for which the growth inhibition call was “inactive”.

Regarding `C[C@@H]1CN([C@H](C)CO)C(=O)c2cccc(NC(=O)c3ccc(-c4nccs4)cc3)c2O[C@@H]1CN(C)C(=O)Nc1ccc2c(c1)OCO2`, the growth inhibition call was “inactive”.

With `Cc1ccc(S(=O)(=O)N(C)C[C@H]2OCCCC[C@H](C)Oc3ccc(NC(=O)Nc4c(C)noc4C)cc3C(=O)N([C@H](C)CO)C[C@@H]2C)cc1`, the growth inhibition call is “inactive”.

In the case of `Cn1nnnc1SCC1=C(C(=O)[O-])N2C(=O)C(NC(=O)C(OC=O)c3ccccc3)C2SC1.[Na+]` (stereo not given), the growth inhibition call is “active”.

`COc1cccc(NC(=O)N2C[C@H](O)COC[C@@H]3O[C@H](CC(=O)NCCCN4CCOCC4)CC[C@H]32)c1`: the growth inhibition call is “inactive”.

On to `C[C@H](O)C#Cc1cnc2c(c1)C(=O)N([C@@H](C)CO)C[C@H](C)[C@@H](CN(C)Cc1cncnc1)O2`, for which the growth inhibition call was “inactive”.

As for `C[C@H]1CN([C@@H](C)CO)C(=O)c2cccc(NC(=O)Nc3ccc(C(F)(F)F)cc3)c2O[C@@H]1CN(C)C(=O)Nc1ccc(C(F)(F)F)cc1`, the growth inhibition call is “inactive”.

Turning to `CO[C@@H]1CN(C)C(=O)c2ccc(NC(=O)Nc3cccc(F)c3)cc2OC[C@H](C)N(C(=O)Nc2c(C)noc2C)C[C@H]1C`, the growth inhibition call was “inactive”.

In the case of `COCC(=O)N1C[C@H](C)[C@H](OC)CN(C)C(=O)c2ccc(NC(=O)Nc3cccc(F)c3)cc2OC[C@H]1C`, the growth inhibition call is “inactive”.

`C[C@H](O)C#Cc1ccc2c(c1)O[C@H](CN(C)C(=O)CN(C)C)[C@H](C)CN([C@H](C)CO)S2(=O)=O`: the growth inhibition call is “inactive”.

Turning to `COc1ccc(CNC(=O)C[C@@H]2CC[C@@H]3[C@H](COc4ccc(NC(=O)C5CC5)cc4C(=O)N3C)O2)cc1`, the growth inhibition call was “inactive”.

Turning to `O=C(N[C@H](c1ccc(Cl)cc1)c1ccccn1)C1CCN(CCOc2ccc(Cl)cc2Cl)CC1`, the growth inhibition call was “active”.

Regarding `C[C@@H]1CN([C@@H](C)CO)C(=O)c2cc(NC(=O)CCN3CCOCC3)ccc2O[C@H]1CN(C)S(=O)(=O)c1ccc(F)cc1`, the growth inhibition call was “inactive”.

In the case of `C[C@@H](O)c1cccc(C(F)(F)F)c1`, the growth inhibition call was “inactive”.

Regarding `c1coc(CNc2nc[n+]3c4c2ncn4CC3)c1`, the growth inhibition call is “inactive”.

On to `Nc1ncnc2c1ncn2[C@H]1O[C@@H](CO)[C@H](O)[C@@H]1O`, for which the growth inhibition call was “inactive”.

With `Cc1ccc(S(=O)(=O)N(C)C[C@@H]2OCCCC[C@@H](C)Oc3ccc(NS(C)(=O)=O)cc3C(=O)N([C@H](C)CO)C[C@@H]2C)cc1`, the growth inhibition call was “inactive”.

On to `O=C(C[C@@H]1CC[C@@H]2[C@H](COC[C@H](O)CN2C(=O)Nc2cc(Cl)cc(Cl)c2)O1)N1CCOCC1`, for which the growth inhibition call was “active”.

Turning to `C[C@@H]1CN([C@H](C)CO)C(=O)CCCn2nncc2CO[C@H]1CN(C)C(=O)Nc1ccc(C(F)(F)F)cc1`, the growth inhibition call was “active”.

Regarding `C[C@H](CO)N1C[C@H](C)[C@@H](CN(C)CC2CCCCC2)Oc2ccc(NC(=O)Cn3cnnn3)cc2C1=O`, the growth inhibition call is “inactive”.

On to `C[C@@H]1CN([C@@H](C)CO)C(=O)c2cccc(NC(=O)C3CCCCC3)c2O[C@@H]1CN(C)C(=O)Nc1ccc(C(F)(F)F)cc1`, for which the growth inhibition call is “active”.

Take `C=CC[C@@H](CC(=O)NCCO)C(=O)NC[C@H](OC(=O)[C@@H](CC=C)CC(=O)OC(C)(C)C)c1ccccc1`: the growth inhibition call was “inactive”.

As for `CCC(=O)Nc1ccc(Cl)cc1`, the growth inhibition call was “inactive”.

On to `C[C@@H]1CCCCO[C@H](CN(C)C(=O)Nc2ccc(C(F)(F)F)cc2)[C@H](C)CN([C@@H](C)CO)C(=O)c2cc(NS(=O)(=O)c3cn(C)cn3)ccc2O1`, for which the growth inhibition call was “inactive”.

For the molecule `O=C1CCC(c2ccc(O)cc2)CC1`, the growth inhibition call is “inactive”.

Turning to `CCCN(C)C[C@@H]1OCCCC[C@@H](C)Oc2ccc(NC(=O)Nc3ccc(F)cc3)cc2C(=O)N([C@H](C)CO)C[C@H]1C`, the growth inhibition call is “inactive”.

Consider `NC(CO)C(=O)O` (stereo not given), for which the growth inhibition call is “inactive”.

Consider `C[C@H]1CN([C@@H](C)CO)C(=O)c2cc(NC(=O)NC3CCCCC3)ccc2O[C@H]1CN(C)Cc1ccc(Cl)c(Cl)c1`, for which the growth inhibition call is “inactive”.

Turning to `O=C(CN1CCOCC1)NCC[C@H]1CC[C@@H](NC(=O)c2ccccc2F)[C@H](CO)O1`, the growth inhibition call is “inactive”.

For `O=C1O[C@H](c2ccccc2)[C@H](c2ccccc2)N2[C@H]1[C@@H](C(=O)N1CCCCCCC1)[C@]1(C(=O)Nc3ccc(C#CC4=CCCCC4)cc31)[C@H]2c1ccc(O)cc1`, the growth inhibition call was “inactive”.

Consider `O=C(NO)c1ccc(C(=O)N/N=C/[C@H](O)[C@@H](O)[C@H](O)CO)cc1`, for which the growth inhibition call was “inactive”.

In the case of `CC(OC1OCCN(C(C)c2nc(=O)[nH][nH]2)C1c1ccc(F)cc1)c1cc(C(F)(F)F)cc(C(F)(F)F)c1` (stereo not given), the growth inhibition call is “inactive”.
